Source: PubChem BioAssay (EPA / NIEHS)
Active and inactive are the calls of the source. Rule for the calls: active = hit-call score of the fitted dose curve at least 0.9, where 1 is the maximum; inactive = score below 0.9.

Columns and labels:
Conditions in all cases: mRNA level, 48 h; actives raise or lower the signal
[1] = read-out: Peroxisomal acyl-coenzyme A oxidase 1 (ACOX1) gene, ACOX1 (gene 51); assay: LTEA_HepaRG_ACOX1: Life Technologies and Expression Analysis (LTEA) Assay for Peroxisomal acyl-coenzyme A oxidase 1 (ACOX1) gene using HepaRG (AID 2283467)
How it was run: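 Human HepaRG hepatic cultures, 48 h treatment with test chemicals up to 100 uM. ACOX1 expression read by qRT-PCR relative to 0.5% DMSO vehicle.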

[2] = read-out: Alkaline Phosphatase, Placental (ALPP) gene, ALPP (gene 250); assay: LTEA_HepaRG_ALPP: Life Technologies and Expression Analysis (LTEA) Assay for Alkaline Phosphatase, Placental (ALPP) gene using HepaRG (AID 2283468);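 for AC50: differentiated human HepaRG liver cells in serum-free induction medium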
How it was run: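 HepaRG, 48 h plating then 48 h dosing, serum-free induction medium, 0.5% DMSO. 8 conc, half-log, max 100 uM, duplicates. Endpoint: ALPP transcript by qRT-PCR, housekeeping-normalized; gain or loss fitted vs DMSO.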

[3] = read-out: Bcl-2 (BAD) gene, BAD (gene 572); assay: LTEA_HepaRG_BAD: Life Technologies and Expression Analysis (LTEA) Assay for Bcl-2 (BAD) gene using HepaRG (AID 2283469)
How it was run: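 Activity values reflect up- or down-regulation of BAD mRNA in human HepaRG hepatic cells treated 48 h in serum-free medium, with eight-point half-log dosing capped at 100 uM and 0.5% DMSO vehicle.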

[4] = read-out: Bcl-2 (BAX) gene, BAX (gene 581); assay: LTEA_HepaRG_BAX: Life Technologies and Expression Analysis (LTEA) Assay for Bcl-2 (BAX) gene using HepaRG (AID 2283470)
How it was run: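 Human HepaRG cells treated in duplicate for 48 h across eight concentrations (max 100 uM, 0.5% DMSO); BAX expression measured by qRT-PCR.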

[5] = read-out: adenosine kinase (ADK) gene, ADK (gene 132); assay: LTEA_HepaRG_ADK: Life Technologies and Expression Analysis (LTEA) Assay for adenosine kinase (ADK) gene using HepaRG (AID 2283471)
How it was run: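 Read-out is ADK transcript level measured by qRT-PCR and normalised to three housekeeping genes. Cells are human HepaRG, dosed for 48 h at up to 100 uM in 0.5% DMSO. Gain or loss of signal is fitted against DMSO controls.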

BCL2L11 (gene 10018) = assay: LTEA_HepaRG_BCL2L11: Life Technologies and Expression Analysis (LTEA) Assay for Bcl-2 (BCL2L11) gene using HepaRG (AID 2283473)
How it was run: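 Read-out is BCL2L11 transcript level by qRT-PCR, normalized to three housekeeping genes and fitted bidirectionally against 0.5% DMSO vehicle. HepaRG cells received chemicals for 48 h in serum-free induction medium, 100 uM down in half-log dilutions.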

[6] = read-out: Apolipoprotein A-V (APOA5) gene, APOA5 (gene 116519); assay: LTEA_HepaRG_APOA5: Life Technologies and Expression Analysis (LTEA) Assay for Apolipoprotein A-V (APOA5) gene using HepaRG (AID 2283474)
How it was run: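 Readout is APOA5 transcript level by qRT-PCR on Fluidigm dynamic arrays, normalized to three housekeeping genes. HepaRG cultures received chemicals for 48 h at up to 100 uM (half-log steps, 0.5% DMSO), with gain or loss scored relative to DMSO.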

[7] = read-out: Apoptosis regulator Bcl-2 (Homo sapiens) (UniProt P10415); assay: LTEA_HepaRG_BCL2: Life Technologies and Expression Analysis (LTEA) Assay for Bcl-2 gene using HepaRG (AID 2283475);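 note: BCL2 transcript by TaqMan qRT-PCR normalised to ACTB GAPDH and POLR2A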
How it was run: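 Each chemical was tested in duplicate on HepaRG cultures held in serum-free induction medium for 48 h, highest concentration 100 uM with half-log dilutions. Transcript levels came from multiplexed qRT-PCR, normalised to housekeeping genes; activity was scored in either direction relative to DMSO.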

Caspase-3 (Homo sapiens) = Caspase-3 (Homo sapiens) (UniProt P42574); assay: LTEA_HepaRG_CASP3: Life Technologies and Expression Analysis (LTEA) Assay for cysteine-aspartic acid protease (CASP3) using HepaRG (AID 2283477)
How it was run: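 Read-out is CASP3 mRNA level by TaqMan qRT-PCR in human HepaRG cells after 48 h chemical exposure. Eight half-log concentrations topping at 100 uM were tested in 0.5% DMSO; gain or loss was fitted relative to DMSO.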

[8] = read-out: Cytochrome P450 (CYP24A1), CYP24A1 (gene 1591); assay: LTEA_HepaRG_CYP24A1: Life Technologies and Expression Analysis (LTEA) Assay for Cytochrome P450 (CYP24A1) using HepaRG (AID 2283478)
How it was run: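 HepaRG, 48 h chemical exposure, 8-pt half-log CRC from 100 uM, 0.5% DMSO vehicle, duplicates. Endpoint: CYP24A1 mRNA by Fluidigm TaqMan qRT-PCR, normalized ACTB/GAPDH/POLR2A; gain/loss fit vs DMSO.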

[9] = read-out: Cytochrome P450 (CYP1A2), CYP1A2 (gene 1544); assay: LTEA_HepaRG_CYP1A2: Life Technologies and Expression Analysis (LTEA) Assay for Cytochrome P450 (CYP1A2) using HepaRG (AID 2283479)
How it was run: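 CYP1A2 transcript induction or loss, quantified by Fluidigm qRT-PCR against three housekeeping genes, was fitted bidirectionally against 0.5% DMSO controls. Human HepaRG cells received eight half-log concentrations from 100 uM over 48 h.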

[10] = read-out: Cytochrome P450 (CYP2B6), CYP2B6 (gene 1555); assay: LTEA_HepaRG_CYP2B6: Life Technologies and Expression Analysis (LTEA) Assay for Cytochrome P450 (CYP2B6) using HepaRG (AID 2283481)
How it was run: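 HepaRG cells plated 48 h, switched to serum-free induction medium, then dosed 48 h (8 points, half-log from 100 uM, 0.5% DMSO). RNA isolated; CYP2B6 expression measured by qRT-PCR; gain or loss fitted relative to DMSO.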

[11] = read-out: Cytochrome P450 2C19 (Homo sapiens) (UniProt P33261); assay: LTEA_HepaRG_CYP2C19: Life Technologies and Expression Analysis (LTEA) Assay for CYP2C19 using HepaRG (AID 2283482)
How it was run: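 Transcript levels of CYP2C19 were quantified by qRT-PCR after HepaRG cells were treated for 48 hours with test chemicals up to 100 uM (eight half-log concentrations, 0.5% DMSO vehicle). Gain or loss of signal was fitted relative to DMSO.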

CYP2C8 (gene 1558) = assay: LTEA_HepaRG_CYP2C8: Life Technologies and Expression Analysis (LTEA) Assay for CYP2C8 using HepaRG (AID 2283483)
How it was run: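 This is a transcriptional endpoint in HepaRG cultures: 48 h exposure, highest concentration 100 uM. CYP2C8 mRNA is quantified by TaqMan qRT-PCR.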

CYP2C9 (gene 1559) = assay: LTEA_HepaRG_CYP2C9: Life Technologies and Expression Analysis (LTEA) Assay for CYP2C9 using HepaRG (AID 2283484)
How it was run: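 Eight-point concentration-response (highest 100 uM, half-log dilutions) in HepaRG cells for 48 h; CYP2C9 expression by qRT-PCR normalized to ACTB, GAPDH, POLR2A. Bidirectional fit, DMSO baseline.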

CYP2E1 (gene 1571) = assay: LTEA_HepaRG_CYP2E1: Life Technologies and Expression Analysis (LTEA) Assay for CYP2E1 using HepaRG (AID 2283485)
How it was run: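 Assay uses 48 h exposure of HepaRG hepatic cells, eight concentrations to 100 uM. Expression of CYP2E1 is quantified by TaqMan qRT-PCR with ACTB, GAPDH and POLR2A normalization; curves fitted in both directions relative to vehicle.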

CYP4A11 (gene 1579) = assay: LTEA_HepaRG_CYP4A11: Life Technologies and Expression Analysis (LTEA) Assay for CYP4A11 using HepaRG (AID 2283486)
How it was run: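 HepaRG, 48 h chem exposure, 8 conc (100 uM top, half-log), 0.5% DMSO vehicle; qRT-PCR readout, housekeeping-gene normalized; bidirectional curve fit vs DMSO baseline.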

[12] = read-out: cysteine-aspartic acid protease (CASP8), CASP8 (gene 841); assay: LTEA_HepaRG_CASP8: Life Technologies and Expression Analysis (LTEA) Assay for cysteine-aspartic acid protease (CASP8) using HepaRG (AID 2283480)
How it was run: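 Concentration-response in duplicate up to 100 uM (half-log steps, 0.5% DMSO) on differentiated HepaRG cultures for 48 h. Expression change of CASP8 mRNA is determined by TaqMan qRT-PCR with housekeeping-gene normalization.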

Measured: AC50

Chain of Apoptosis regulator Bcl-2 (Homo sapiens) (P10415 whole entry, looked up): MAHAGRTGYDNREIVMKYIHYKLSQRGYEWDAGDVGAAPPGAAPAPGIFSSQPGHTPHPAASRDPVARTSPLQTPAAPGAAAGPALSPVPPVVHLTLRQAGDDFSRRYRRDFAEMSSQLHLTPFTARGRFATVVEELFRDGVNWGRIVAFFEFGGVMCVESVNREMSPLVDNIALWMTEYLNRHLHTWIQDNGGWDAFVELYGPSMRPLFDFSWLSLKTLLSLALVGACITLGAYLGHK
Chain of Caspase-3 (Homo sapiens) (P42574 whole entry, looked up): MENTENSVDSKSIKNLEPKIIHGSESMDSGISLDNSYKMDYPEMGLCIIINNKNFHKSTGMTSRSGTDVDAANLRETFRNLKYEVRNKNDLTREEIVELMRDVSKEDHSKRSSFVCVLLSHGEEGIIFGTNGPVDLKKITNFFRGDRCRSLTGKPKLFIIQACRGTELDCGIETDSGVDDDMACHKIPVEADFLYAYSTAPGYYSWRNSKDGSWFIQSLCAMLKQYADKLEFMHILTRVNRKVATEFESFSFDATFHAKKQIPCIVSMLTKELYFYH
Chain of Cytochrome P450 2C19 (Homo sapiens) (P33261 whole entry, looked up): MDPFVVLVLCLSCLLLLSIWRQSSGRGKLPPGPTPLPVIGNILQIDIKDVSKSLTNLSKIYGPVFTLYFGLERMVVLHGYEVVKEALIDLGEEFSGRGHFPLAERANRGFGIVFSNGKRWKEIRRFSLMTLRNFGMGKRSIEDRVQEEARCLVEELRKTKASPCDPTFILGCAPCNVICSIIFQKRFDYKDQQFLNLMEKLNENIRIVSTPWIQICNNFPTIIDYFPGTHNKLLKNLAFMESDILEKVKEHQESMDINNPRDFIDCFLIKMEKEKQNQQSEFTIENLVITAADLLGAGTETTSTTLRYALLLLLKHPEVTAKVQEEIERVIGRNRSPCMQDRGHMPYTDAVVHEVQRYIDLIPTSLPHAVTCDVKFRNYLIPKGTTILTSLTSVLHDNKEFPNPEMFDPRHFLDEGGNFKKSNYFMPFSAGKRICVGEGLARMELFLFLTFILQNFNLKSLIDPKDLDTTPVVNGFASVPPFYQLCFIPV

O=C(O)C(F)(F)C(F)(F)C(F)(F)C(F)(F)C(F)(F)C(F)(F)C(F)(F)C(F)(F)F
active: [1] 90.4 µM | [2] 50 µM | [4] 76.3 µM | BCL2L11 (gene 10018) 50 µM | [6] 82 µM | [7] 73.6 µM | [9] 83.6 µM | [10] 82.4 µM | [11] 87.1 µM | CYP2C8 (gene 1558) 80 µM | CYP2C9 (gene 1559) 80.5 µM | CYP2E1 (gene 1571) 93.9 µM | CYP4A11 (gene 1579) 89.5 µM
inactive: [3] | [5] | Caspase-3 (Homo sapiens) | [8]

NS(=O)(=O)C(F)(F)C(F)(F)C(F)(F)C(F)(F)C(F)(F)C(F)(F)C(F)(F)C(F)(F)F
inactive: [2] | [4] | [8]
active: [1] 14.9 µM | [3] 17.6 µM | [5] 4.81 µM | BCL2L11 (gene 10018) 4.05 µM | [6] 10 µM | [7] 2.79 µM | Caspase-3 (Homo sapiens) 3.73 µM | [9] 5 µM | [10] 9.56 µM | [11] 9.68 µM | CYP2C8 (gene 1558) 11.1 µM | CYP2C9 (gene 1559) 12.7 µM | CYP2E1 (gene 1571) 6.73 µM | CYP4A11 (gene 1579) 12.6 µM

CCC(C)c1cc([N+](=O)[O-])cc([N+](=O)[O-])c1O (stereo unspecified)
inactive: [3] | Caspase-3 (Homo sapiens) | [8]
active: [1] 1.4 µM | [2] 1.58 µM | [4] 7.23 µM | [5] 2.24 µM | [6] 1.58 µM | [7] 12.3 µM | [9] 2.66 µM | [12] 4 µM | [10] 1.32 µM | [11] 2.12 µM | CYP2C8 (gene 1558) 2.6 µM | CYP2C9 (gene 1559) 1.71 µM | CYP2E1 (gene 1571) 1.22 µM | CYP4A11 (gene 1579) 2.78 µM

ClC1=C(Cl)[C@]2(Cl)[C@@H]3[C@@H](Cl)[C@H]4O[C@H]4[C@@H]3C1(Cl)C2(Cl)Cl
active: [10] 0.526 µM | [11] 1.21 µM | CYP2E1 (gene 1571) 25.5 µM | CYP4A11 (gene 1579) 31.1 µM
not listed: BCL2L11 (gene 10018) | [12]
inactive: all other assays above

CO/C=C(/C(=O)OC)c1ccccc1COc1cccc(C(F)(F)F)n1
active: [1] 5.3 µM | [2] 5.39 µM | [4] 9.44 µM | [6] 9.59 µM | [7] 9.33 µM | [9] 7.53 µM | [10] 7.13 µM | [11] 8.79 µM | CYP2C8 (gene 1558) 8.74 µM | CYP2C9 (gene 1559) 8.81 µM | CYP2E1 (gene 1571) 3.61 µM | CYP4A11 (gene 1579) 3.9 µM
inactive: [3] | [5] | Caspase-3 (Homo sapiens) | [8]

O=C(O)C(F)(F)C(F)(F)C(F)(F)C(F)(F)C(F)(F)C(F)(F)C(F)(F)C(F)(F)C(F)(F)F
active: [1] 78.4 µM | [2] 68.1 µM | [4] 12.6 µM | [5] 81.1 µM | [6] 30.8 µM | Caspase-3 (Homo sapiens) 82.5 µM | [9] 22.2 µM | [10] 80.1 µM | [11] 81.1 µM | CYP2C8 (gene 1558) 76.6 µM | CYP2C9 (gene 1559) 74.2 µM | CYP2E1 (gene 1571) 25.4 µM | CYP4A11 (gene 1579) 81.5 µM
inactive: [3] | [7] | [8]

Cc1cc(-c2ccc(N)c(C)c2)ccc1N
active: [9] 37 µM | [10] 9.15 µM | CYP2E1 (gene 1571) 16.3 µM
not listed: BCL2L11 (gene 10018)
inactive: all other assays above
